An excerpt weighted towards active compounds, which were near 3% of everything screened.
SNCA viab count: cell viability loss counter-screen; HEK-293-SNCA-luc viability, GF-AFC fluorescence, 24 h; Potency, µM (titrated, usually from 57.1 µM), inactives show at the top dose activity change, negative = cytotoxicity, actives largely listed as cytotoxic; 150,000 compounds, 0.12% hits;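 further: potency means the concentration at half of the fitted maximal effect; 0% = DMSO-treated cells and -100% = medium-only wells without cells; nearly all actives have a fitted effect of over 30% in size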
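HEK-293-SNCA-luc cells (1500/well) plated 24 h, then exposed 24 h to a dilution series; GF-AFC added 30 min at 37C, fluorescence 405/540 nm; normalised to medium-only and DMSO wells, Hill fit.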
IP6K1 inhibitor: inhibitors of human IP6K1 | IP6K1 kinase, ADP-Glo luminescence, 2 h; active compounds read low | activity change, % (series mostly up to about 58 µM) | 140,000 compounds, 0.81% hits; in the data active means activity change below about -25%; further: on the % scale 0 is the no-effect control and ±100 the full control effect
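ADP-Glo luminescence measures ADP made by human IP6K1 during a 2 h RT reaction with ATP/IP6 (mix at 1.3 mM/130 uM); top library doses 57.5 and 19.1 uM final.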
KDM5B inhibitor: inhibitors of human KDM5B histone demethylase; 220,000 compounds, 2.6% hits; KDM5B demethylase, FDH-coupled NADH fluorescence (FDH is formaldehyde dehydrogenase); Q9UGL1; AID 1347165; Potency, µM (titrated, usually from 57.7 µM), most hits filed as inhibitors; further: potency means the concentration at half of the fitted maximal effect; 0% is about no effect; nearly all actives have a fitted effect of over 70% in size
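Coupled FDH/NAD⁺ fluorescence readout. KDM5BΔAP 200 nM final; compound titration, 10 min RT preincubation; substrate mix 12.5 µM H3K4me3, 25 µM 2-OG, 50 µM Fe(II), 100 µM ascorbate, 0.25 mM NAD⁺, 0.25 U/mL FDH; ΔRFU over 30 min.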
SNCA expr inh: SNCA gene expression inhibition | HEK-293 SNCA-luciferase knock-in, luminescence, 24 h | Potency, µM (doses to about 57.2 µM), inactives show top-dose activity change, negative = inhibition, most hits filed as inhibitors | 140,000 compounds, 0.17% hits;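 further: potency means the concentration at half of the fitted maximal effect; plate controls were DMSO cells for no effect and cell-free wells for full effect; nearly all actives have a fitted effect of over 45% in size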
* hit, by the source's call; i = inactive; ? = inconclusive; . = not tested or not shown; ! = repeats disagree; [ ] = another dose, or the depositor's remark. Unless noted, the call rests on the fitted dose curve; in most records, active means well fitted curve in the direction sought with a large enough effect; inconclusive means small, poorly fitted or top-dose-only effect, or another doubt; inactive means no such curve, though single readings can be large; an effect the other way counts as inactive or inconclusive.

SMILES	SNCA viab count	IP6K1 inhibitor	KDM5B inhibitor	SNCA expr inh
CCN1CCN(CCCN2CC3(CCN(c4ncccc4F)CC3)OC2=O)CC1	6%	3	18µM*	-4%
Cc1ccc2c(C)nc(Nc3nc(C)c(Cc4ccccc4)c(=O)[nH]3)nc2c1	.	.	i	.
CCCCN(CC)C(=O)COc1ccccc1C#N	.	.	i	.
O=C1c2cc(N3CCOCC3)nc(-c3ccc(CO)cc3)c2CN1Cc1ccccc1	5%[87.6 µM]	25	i	-7%[87.6 µM]
COc1ccc(C)cc1NC(=O)N1CCCC2(C1)Nc1cccnc1NC2=NC1CCCC1 (stereo not drawn)	?	4	28µM*	?
O=C(NCc1cccs1)c1noc(-c2ccc(F)cc2)n1	4%	-12	i	60%
N#CCNC(=O)c1ccc2c(c1)OCCCO2	.	.	i	.
CC1CCN(S(=O)(=O)NC(C)Cc2ccco2)CC1 (stereo not drawn)	.	.	i	.
COc1c(CNC2CCN(Cc3ccccc3)C2)c(C)nn1C (stereo not drawn)	.	.	i	.
O=C(NC1CCCN(c2ccnc3ccnn23)C1)c1cccc(Br)c1 (stereo not drawn)	-14%[87.6 µM]	-2	.	5%[87.6 µM]
COc1ccccc1C(=O)NC1CCN(Cc2ccc(-c3cc(F)ccc3OC)cc2)C1 (stereo not drawn)	.	4	.	.
O=C(NCc1ccc(Cl)nc1)c1cnn2c1CN(C(=O)c1ccccc1)CC2	-4%	16	i	0%
CC(C)(C)OC(=O)N1CCC(c2c(C(=O)NCc3ccccc3)cnn2-c2ccc(F)cc2)CC1	11%	-11	i	11%
Cc1ccc(-c2nn(-c3cc(N4CCOCC4)ccc3[N+](=O)[O-])c(=O)c3ccccc23)cc1	.	.	i	.
Cc1ccc(-c2nnc(SCc3cccc(C#N)c3)o2)cc1	-6%	-3	i	14%
O=C(Nc1ccc(Oc2ccccc2)cc1)O[C@@H]1CO[C@H]2[C@@H]1OC[C@@H]2n1nnnc1-c1ccc(-c2ccccc2)cc1	2%	-3	?	-5%
O=C1NCCCc2[nH]c(-c3cnn(-c4cccc(F)c4)c3)nc21	-17%	-3	28µM*	76%
COc1ccc2c(c1)cc(C(=O)N1Cc3[nH]cnc3CC1C(=O)O)n2C (stereo not drawn)	1%	-2	18µM*	-1%
COc1cccc(CCNC(=O)c2cc(-c3ccccc3C(F)(F)F)nc3c2cnn3C)c1	.	13	.	.
COC(=O)[C@@H]1Cc2c([nH]c3ccccc23)[C@H]2C[C@@H](NCCO)C[C@@H](c3ccccc3F)N21	?	-7	28µM*	?
COc1cccc(C2CNC(=O)c3nc(-c4ccc(C(=O)N(C)C)o4)[nH]c3C2)c1 (stereo not drawn)	-12%	12	28µM*	7%
COc1ccc2[nH]c(=O)c(CCC(=O)N3CCN(CC(C)C)CC3)cc2c1	4%	33	28µM*	-22%
Cc1ccc(S(=O)(=O)CC(=O)c2cccc(Br)c2)cc1	.	.	i	.
COCCNC(=O)c1ccc2c(c1)N(C)C(CC(=O)N1CCC(C)CC1)CO2 (stereo not drawn)	-11%	0	20µM*	-6%
Cc1ccc(C#N)c(N2CC[C@@H](c3ccc4c(c3)OCO4)[C@H](O)C2)n1	-4%	6	28µM*	-6%
SMILES	SNCA viab count	IP6K1 inhibitor	KDM5B inhibitor	SNCA expr inh
c1coc(-c2ccnc(N[C@H]3CO[C@H]4[C@@H]3OC[C@@H]4NCC3CCCCC3)n2)c1	-8%[87.6 µM]	0	32µM*	3%[87.6 µM]
Cn1c(N2CCC(Cc3ccccc3)CC2)nc2c1c(=O)n(Cc1ccc(Cl)cc1)c(=O)n2C	.	.	i	.
Cc1ccc(C(=O)NCc2nnc3ccc(-c4ccc(Cl)cc4)nn23)s1	-13%	9	16µM*	?
COc1ncccc1-c1cc2c(ccn2Cc2ccncc2)c(N2CCOCC2)n1	-6%[87.6 µM]	0	7.9µM*	5%[87.6 µM]
Cc1ccc(-c2ccc3nnc(CNC(=O)Cc4ccccc4Cl)n3n2)cc1	2%	-15	?	?
COc1ccc(C(=O)N2CCc3onc(-c4ccc(C(F)(F)F)cc4)c3C2)o1	3%	11	10µM*	32%
COc1ccc(Nc2ccnc(N3CCC(NC(=O)c4ccccc4Cl)CC3)n2)cc1	-21%	9	.	26%
COCCNC(=O)c1ccc2c(c1)N(C)C(CC(=O)N(C)C(C)C)CO2 (stereo not drawn)	2%	-10	28µM*	24%
CCOCC1(C)COc2ccc(C(=O)Nc3cccc(N(C)C)c3)cc2N1 (stereo not drawn)	-5%[87.6 µM]	-17	?	-3%[87.6 µM]
Cc1nccn1CCN(C)c1ccc(-c2nc(COc3ccccc3)no2)cn1	5%	3	22µM*	-30%
COc1ccc(-c2nc3cnccn3c2NCCC(=O)O)cc1	?	6	28µM*	1%
NS(=O)(=O)c1ccc(N/N=C2/CCc3ccccc32)c([N+](=O)[O-])c1	.	.	i	.
COc1cc2ncnc(Nc3cccc(O)c3)c2cc1OC	-30%	-9	.	.
O=C(CCc1ncc(-c2c(F)cccc2F)o1)Nc1ccc(F)cc1	.	.	i	.
CN1C(=O)COc2ccc(C(=O)N3CC(C)(C)[C@@](C)(O)C3)cc21	0%	0	32µM*	-11%
CCc1ccc(/C=C(/C#N)C(=O)c2c(C)[nH]c3ccccc23)cc1	.	.	i	.
CCc1noc(CN(CC)C(=O)c2cc(-c3ccccc3)nn2C)n1	1%	0	i	16%
c1c[nH]c(-c2nc3ncccc3[nH]2)c1	4%[87.6 µM]	4	141µM*!	54%[87.6 µM]
Cc1noc2c(-c3ccncc3)cc(-c3cccs3)nc12	7%[87.6 µM]	2	5.6µM*	-15%[87.6 µM]
Cn1nc(C2CCCC2)cc1NC(=O)c1ccccc1F	6%[87.6 µM]	-1	.	87%[87.6 µM]
COc1cccc(Nc2ncc(-c3cccnc3)c3c2OCC3)c1	-4%[87.6 µM]	-12	32µM*	172%[87.6 µM]
COc1ccc([S+](=O)([O-])c2nnn3c2nc(NC2CC2)c2ccccc23)cc1	-1%	6	89µM*	1%
COc1ncccc1-c1cc2c(ccn2CC2CCN(C)CC2)c(N2CCOCC2)n1	5%[87.6 µM]	21	25µM*	-1%[87.6 µM]
COc1nccnc1NC1CCNCC1	-13%	0	16µM*	-21%
O=C(Cc1c[nH]c2ncc(-c3cn[nH]c3)cc12)NCc1cccnc1	4%[87.6 µM]	-16	?	7%[87.6 µM]
Cc1noc(C)c1-c1cc(-c2ccccc2F)cn2cncc12	1%[87.6 µM]	-8	35µM*	14%[87.6 µM]

From PubChem BioAssay
